This note sets out measurements from PubChem BioAssay (NCATS).

Assay [1] in a line: P-glycoprotein substrates identified in KB-3-1 adenocarcinoma cell line, qHTS therapeutic library screen (AID 1346986). Note: nearly all actives have a fitted effect of over 60% in size.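 Note: potency is the fitted concentration of half-maximal effect; potency is for cytotoxicity meaning loss of cell viability.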 In outline:
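KB-3-1 parental and colchicine-selected P-gp-overexpressing KB-8-5-11 cells (colchicine omitted during assay), 500 cells/well, dosed in dose-response for 72 h at 37 °C; CellTiter-Glo luminescence. Cytotoxic: curve class -1.1 to -2.4, max response >50%, AC50 < 10 uM.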
For orientation: Quantitative high-throughput screening tests each substance at several concentrations.

The nature of assay [2]: P-glycoprotein substrates identified in KB-8-5-11 adenocarcinoma cell line, qHTS therapeutic library screen (AID 1346987). Note: nearly all actives have a fitted effect of over 65% in size. Note: potency is the fitted concentration of half-maximal effect. The procedure, abridged: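 KB-8-5-11, a colchicine-selected P-gp-overexpressing KB-3-1 subline, was grown without colchicine for the assay. Cells were seeded at 500 cells/well, dosed in concentration-response and incubated 72 h at 37 degree C, 5% CO2. Viability was read by CellTiter-Glo luminescence.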

A short description of assay [3]: NS1 protein of Zika virus - qHTS assay to identify small molecule inhibitors in human HEK 293 cells (AID 1347053). Note: nearly all actives have a fitted effect of over 55% in size. Note: potency is the fitted concentration of half-maximal effect. In outline:
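Following 20 h seeding, HEK 293 cells took compound, then 1 h later ZIKV MR766 (MOI = 0.5). Incubation ran 24 h at 37 C before TR-FRET detection of NS1; a drop in signal indicates inhibition.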

Assay [4] is described as follows: qHTS of pediatric cancer cell lines to identify multiple opportunities for drug repurposing: Primary screen for TC32 cells (AID 1347089). Note: nearly all actives have a fitted effect of over 60% in size. The procedure, abridged:
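TC32 cells, 500-1,000/well in growth medium, compound-treated 48 h at 37 °C; viability from CellTiter-Glo luminescence. Primary screen: MIPE 11-point (0.78 nM–46 µM final), NPC 8-point (0.59 nM–46 µM final); confirmatory at 11-point dilutions.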

A short description of assay [5]: qHTS of pediatric cancer cell lines to identify multiple opportunities for drug repurposing: Primary screen for DAOY cells (AID 1347090). Note: nearly all actives have a fitted effect of over 55% in size. Note: potency is the fitted concentration of half-maximal effect. The procedure, abridged:
(§1)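 Viability measured as metabolically active cells via CellTiter-Glo luminescence following 48 hours of compound exposure, 11-point dilutions in confirmatory testing. 500-1,000 cells/well plated 5 hours before dosing; controls were DMSO and 2.3 µM bortezomib.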

Assay [6] is described as follows: qHTS of pediatric cancer cell lines to identify multiple opportunities for drug repurposing: Primary screen for SJ-GBM2 cells (AID 1347091). Note: potency is the fitted concentration of half-maximal effect. In outline: as §1
A short description of assay [7]: qHTS of pediatric cancer cell lines to identify multiple opportunities for drug repurposing: Primary screen for A673 cells (AID 1347092). Note: nearly all actives have a fitted effect of over 45% in size. Note: potency is the fitted concentration of half-maximal effect. The procedure, abridged:
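A673 cells (500-1,000 cells/well) were treated 48 hours at 37 degrees C with compounds at 11-point (0.78 nM to 46 µM) or 8-point (0.59 nM to 46 µM) dilutions. Viability read by CellTiter-Glo luminescence; concentration-response curves fitted.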

Assay [8] is described as follows: qHTS of pediatric cancer cell lines to identify multiple opportunities for drug repurposing: Primary screen for NB-EBc1 cells (AID 1347095). Note: potency is the fitted concentration of half-maximal effect. In outline:
(§2)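 CRCs from 8- or 11-point titrations (lowest final 0.59 nM NPC, 0.78 nM MIPE). Cell viability: CellTiter-Glo after 48 h incubation, 15 min room-temperature development, luminescence imaging.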

Assay [9] can be described thus: qHTS of pediatric cancer cell lines to identify multiple opportunities for drug repurposing: Primary screen for Saos-2 cells (AID 1347097). Note: nearly all actives have a fitted effect of over 40% in size. Note: potency is the fitted concentration of half-maximal effect. In outline:
as §2

A short description of assay [10]: qHTS of pediatric cancer cell lines to identify multiple opportunities for drug repurposing: Primary screen for SK-N-SH cells (AID 1347098). Note: nearly all actives have a fitted effect of over 65% in size. Note: potency is the fitted concentration of half-maximal effect. The procedure, abridged:
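Cells (500-1,000/well) rested 5 h, then received compounds for 48 h; metabolically active cells were measured by CellTiter-Glo luminescence. Final concentrations spanned up to 46 µM (MIPE, 11-point) or 0.59 nM-46 µM (NPC, 8-point) in primary screens, 11-point in follow-ups.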

Assay [11] can be described thus: qHTS of pediatric cancer cell lines to identify multiple opportunities for drug repurposing: Primary screen for BT-37 cells (AID 1347094). Note: potency is the fitted concentration of half-maximal effect. The procedure, abridged:
as §2

A short description of assay [12]: qHTS of pediatric cancer cell lines to identify multiple opportunities for drug repurposing: Primary screen for U-2 OS cells (AID 1347096). Note: nearly all actives have a fitted effect of over 50% in size. Note: potency is the fitted concentration of half-maximal effect. In outline: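 Viability after 48 h compound treatment at 37C, 500-1,000 cells/well, read as ATP luminescence with CellTiter-Glo. Primary screens used 11-point (MIPE, 0.78 nM-46 µM) or 8-point (NPC, 0.59 nM-46 µM) final concentrations; follow-up screens used 11-point dilutions.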

Assay [13] in a line: qHTS of pediatric cancer cell lines to identify multiple opportunities for drug repurposing: Primary screen for SK-N-MC cells (AID 1347093). Note: potency is the fitted concentration of half-maximal effect. The procedure, abridged:
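Metabolically active cells were quantified by ATP-dependent luminescence (CellTiter-Glo, 15 min at room temperature) following 48 h treatment. Cells had been plated at 500-1,000 per well and settled for 5 h beforehand.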

Values joined by “and” are separate entries in the source; they are usually repeats but may differ in a detail not shown here. Equal entries are not always repeated. Inconclusive results are not listed. Some compounds were tested as several samples or in several runs, with calls that do not always agree. Active and inactive are the calls of the source. Calls come from the whole dose curve; as a rule, active = well fitted curve in the direction sought with a large enough effect; inconclusive = small, poorly fitted or top-dose-only effect, or another doubt; inactive = no such curve, though single readings can be large; an effect the other way counts as inactive or inconclusive.

Regarding `O=C(NCCCCN1CCOCC1)c1cc2ccccc2o1`, the Potency result in assay [1], in assay [2], in [3], in [4], in assay [5] and in assay [6] was “inactive” throughout. In addition, the Potency result in assay [7], in assay [8] and in [9] was “inactive” each time. Besides, the Potency in assay [10] was 30.4 µM (active).

Take `CCCCCCCCCCCCCCCC(=O)O[C@H]1[C@@H](O)[C@@H](O)[C@@H]([C@H](NC(=O)[C@@H]2C[C@@H](CCC)CN2C)[C@H](C)Cl)O[C@@H]1SC`: the Potency result in assay [1], in [2], in assay [3], in [4], in assay [6] and in [11] was “inactive” throughout. The Potency result in [8], in [12] and in assay [9] was “inactive” each time.

As to `CN1C(=O)C(Cc2c[nH]c3ccccc23)NC1=S` (stereo unspecified), the Potency result in [1], in [2], in [3], in [4], in assay [7] and in assay [13] was “inactive” in each case. For the same compound, the Potency entry in [11], in assay [8], in [12], in assay [9] and in [10] was “inactive” throughout.

For the compound `CNC(=O)c1ccc2c(C(=Nc3cccc(CN(C)C)c3)c3ccccc3)c(O)[nH]c2c1`, the Potency entry in assay [1], in assay [2], in [3], in assay [4], in assay [5] and in assay [12] was “inactive” throughout. The Potency in assay [7] is 11.8 µM (active); in [13], 23.5 µM (active); in assay [10], 21.5 µM (active).

Consider `O=c1[nH]c(=O)n([C@H]2C[C@@H](O)[C@@H](CO)O2)cc1I`, for which the Potency entry in [1], in [2], in assay [3], in assay [5], in assay [6] and in assay [7] was “inactive” throughout. Further, the Potency result in [13], in assay [11], in [8], in assay [12], in [9] and in [10] was “inactive” each time.

Take `CN(C)CCCNC(=O)c1ccc(-c2cc(O)c3ncccc3c2)cc1`: the Potency is 18.4 µM (active) in assay [1] and 23.5 µM (active) in assay [7]. Further, the Potency entry in [3], in assay [4], in assay [5], in [13] and in assay [12] was “inactive” each time.

Take `Nc1ncnc2c1ncn2[C@@H]1O[C@H](CO)[C@@H](O)[C@@H]1O`: the Potency entry in assay [1], in [2] and in assay [3] was “inactive” throughout. Besides, the Potency in assay [5] was 4.69 µM (active); in assay [6], 2.35 µM (active); in assay [7], 0.935 µM (active); in assay [13], 0.833 µM (active); in [11], 5.44 µM (active); in assay [8] it was 3.32 µM (active). For the same compound, the Potency in assay [9] was 2.96 µM (active); in assay [10], 15.2 µM (active).

Take `Cc1cc(C(C)Nc2ccccc2)c2nc(N3CCOCC3)cc(=O)n2c1` (stereo unspecified): the Potency entry in assay [1], in [2], in [3], in [4], in assay [8] and in [12] was “inactive” each time. In addition, in assay [7], the Potency was 0.935 µM (active).

Turning to `O=C1NC(=O)C(c2cnc3ccccn23)=C1c1cn2c3c(cccc13)CN(C(=O)N1CCOCC1)CC2`, the Potency is 5.8 µM (active) in assay [1]; 0.59 µM (active) in assay [3]; 0.0235 µM (active) in [5]; 0.0235 µM (active) in [6]; 0.0235 µM (active) in assay [13]; 19.3 µM (active) in assay [11]. Further, the Potency in assay [8] was 0.0166 µM (active). In addition, in [12], the Potency result was “inactive”.

Turning to `CN1CCN(c2cccc(Nc3nc4c(-c5ccc(S(C)(=O)=O)cc5)cccn4n3)c2)CC1`, the Potency entry in [1] is “inactive and 23.1 µM (active)”; in assay [2], “inactive and 20.6 µM (active)”; in assay [7] it was 9.35 µM (active); in [13], 1.48 µM (active); in assay [9], 18.7 µM (active). Also, the Potency entry in assay [4], in [5], in [8] and in assay [12] was “inactive” throughout.

Turning to `COc1nc(C)cnc1NS(=O)(=O)c1cccnc1-c1ccc(-c2nnco2)cc1`, the Potency result in assay [1], in assay [2], in [3], in [5], in [6] and in assay [7] was “inactive” each time. The Potency result in [13], in assay [11], in [8], in assay [12] and in assay [9] was “inactive” throughout.

Take `Cc1cc(NC(=O)Nc2ccc(N(C)C)cc2)c2cc(F)cc(F)c2n1`: the Potency result in [1], in assay [2], in assay [3], in [5], in assay [7] and in assay [13] was “inactive” throughout. Besides, the Potency result in [12] and in [10] was “inactive” in each case.

Take `CC(C)Oc1cc(Nc2nc(N[C@@H](C)c3ccc(F)cn3)ncc2Cl)[nH]n1`: the Potency in assay [1] is 10.3 µM (active); in assay [2] it was 4.69 µM (active) and 8.2 µM (active); in [6], 16.6 µM (active); in assay [7], 9.35 µM (active); in assay [13], 4.69 µM (active); in [11], 27.3 µM (active). Further, the Potency in assay [8] is 3.32 µM (active); in [12], 23.5 µM (active); in assay [9], 5.26 µM (active); in [10], 13.6 µM (active). In addition, the Potency entry in [3] was “inactive”.

For `CC[C@H](NC(=O)[C@H](C)NC)C(=O)N1C[C@@H](O)C[C@H]1Cc1c(-c2[nH]c3cc(F)ccc3c2C[C@H]2C[C@H](O)CN2C(=O)[C@H](CC)NC(=O)[C@H](C)NC)[nH]c2cc(F)ccc12`, the Potency result in assay [1], in [2] and in assay [4] was “inactive” in each case. In addition, the Potency in assay [5] is 2.35 µM (active); in [6], 0.0469 µM (active); in [7] it was 0.0118 µM (active); in assay [8], 0.418 µM (active); in assay [9], 0.372 µM (active).

Consider `Cc1ccc(NC(=O)c2ccc(CN3CCN(C)CC3)cc2)cc1Nc1nc(-c2cccnc2)cs1`, for which the Potency entry in [1], in [4] and in assay [8] was “inactive” each time. Further, the Potency in assay [7] is 11.8 µM (active); in assay [11], 24.3 µM (active).

Regarding `CCCCC(C)(C)[C@H](O)C=C[C@H]1[C@H](O)CC(=O)[C@H]1CC=CCCCC(=O)O`, the Potency result in [1], in assay [2], in assay [3], in assay [5], in [6] and in assay [12] was “inactive” each time. The Potency entry in [9] and in assay [10] was “inactive” in each case. In addition, the Potency was 20.9 µM (active) in [13] and 5.26 µM (active) in assay [8].
